{"source": "PubChem BioAssay (Tox21)", "note": "Unmarked numbers belong to inactive results. Calls of active or inactive are those of the source. Calls follow the shape of the full dose curve. % is scaled to controls: 0 for no effect and ±100 for the full control effect."}
{"target": "Acetylcholinesterase (Homo sapiens) (UniProt P22303)", "sequence (P22303 whole entry, looked up)": "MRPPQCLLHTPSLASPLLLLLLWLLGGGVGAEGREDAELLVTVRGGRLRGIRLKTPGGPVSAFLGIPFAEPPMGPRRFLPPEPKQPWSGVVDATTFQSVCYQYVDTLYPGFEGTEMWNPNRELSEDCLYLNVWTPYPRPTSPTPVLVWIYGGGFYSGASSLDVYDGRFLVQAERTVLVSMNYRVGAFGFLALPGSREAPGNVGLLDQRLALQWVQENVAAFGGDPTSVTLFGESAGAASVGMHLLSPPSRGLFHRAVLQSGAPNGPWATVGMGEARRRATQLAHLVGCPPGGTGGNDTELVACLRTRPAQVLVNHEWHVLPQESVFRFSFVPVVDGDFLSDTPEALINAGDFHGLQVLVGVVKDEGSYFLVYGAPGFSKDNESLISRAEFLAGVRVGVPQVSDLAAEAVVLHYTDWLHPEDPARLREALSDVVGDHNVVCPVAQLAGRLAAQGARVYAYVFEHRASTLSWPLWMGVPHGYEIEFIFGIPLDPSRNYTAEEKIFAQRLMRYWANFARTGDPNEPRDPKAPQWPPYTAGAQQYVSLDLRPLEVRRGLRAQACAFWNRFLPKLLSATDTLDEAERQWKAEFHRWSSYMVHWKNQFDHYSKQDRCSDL", "assay": "Acetylcholinesterase (AChE) small molecule antagonists: enzyme-based qHTS assay with human liver microsomes (AID 1347399); also: nearly all actives have a fitted effect of over 60% in size", "settings": "Potency: qHTS inhibition; outcome: qHTS inhibition; series mostly up to 115 µM; activity change, negative = inhibition: at the top concentration", "summary_of_the_method": "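Recombinant human AChE (50 mU/mL in the enzyme mix) and human liver microsomes (0.25 mg/mL final) were preincubated with compound and NADPH (0.25 mg/mL final) for 30 min at 37 C. Acetylthiocholine/DTNB was then added; thiocholine was read colorimetrically after 10 min at room temperature.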"}
{"smiles": "CC(CO)(CO)CO", "activity change, negative = inhibition": "-3.33%"}
{"smiles": "COc1ccc(N)c(C)c1", "Potency": "inactive"}
{"smiles": "CC(C)C(=O)Nc1cccc(C(F)(F)F)c1", "activity change, negative = inhibition": "-2% [at 53 µM]"}
{"smiles": "CC(=O)Oc1cccc(O)c1", "activity change, negative = inhibition": "0.157% [at 53 µM]"}
{"smiles": "C=C(C)C(=O)OCCC[Si](OC)(OC)OC", "Potency": "inactive"}
{"smiles": "CCC(C(=O)NC(=O)NC(C)=O)c1ccccc1", "note": "(stereo not given)", "activity change, negative = inhibition": "0.362% [at 53 µM]"}
{"smiles": "Cn1ccnc1", "activity change, negative = inhibition": "-0.297%"}
{"smiles": "O=C1c2cccc(O)c2C(=O)c2c(O)cccc21", "Potency": "inactive"}
{"smiles": "C[C@@H](NCCCc1cccc(C(F)(F)F)c1)c1cccc2ccccc12", "activity change, negative = inhibition": "-1% [at 53 µM]"}
{"smiles": "Cc1cccc(Nc2ccncc2S(=O)(=O)NC(=O)NC(C)C)c1", "activity change, negative = inhibition": "-0.726% [at 53 µM]"}
{"smiles": "CCn1cc(C(=O)O)c(=O)c2cc(F)c(N3CCNCC3)nc21", "activity change, negative = inhibition": "-1.16% [at 53 µM]"}
{"smiles": "OC1(c2ccc(Cl)c(C(F)(F)F)c2)CCN(CCCC(c2ccc(F)cc2)c2ccc(F)cc2)CC1", "activity change, negative = inhibition": "-3.24% [at 53 µM]"}
{"smiles": "CSc1ccc(Cl)cc1", "Potency": "inactive"}
{"smiles": "O=C(c1cc(O)c(O)c(O)c1)c1ccc(O)c(O)c1O", "Potency": "inactive"}
{"smiles": "CCCCOC(=O)COc1ccc(Cl)cc1Cl", "Potency": "inactive"}
{"smiles": "CCCCCCCCCCOC(=O)c1ccccc1C(=O)OCCCCCCCC", "activity change, negative = inhibition": "-1.04%"}
{"smiles": "Cc1cccc(C)c1NC(=O)CN1CCCC1", "activity change, negative = inhibition": "-0.252% [at 53 µM]"}
{"smiles": "C=C[C@H]1CN2CC[C@H]1C[C@@H]2[C@@H](O)c1ccnc2ccc(OC)cc12", "Potency": "inactive"}
{"smiles": "Cc1c(O)cccc1O", "activity change, negative = inhibition": "0%"}
{"smiles": "CCCOCCOCCOCCO", "activity change, negative = inhibition": "-1.05%"}
{"smiles": "C=CC(C)(CCC=C(C)C)OC(=O)/C=C/c1ccccc1", "note": "(stereo not given)", "activity change, negative = inhibition": "-1.35%"}
{"smiles": "CCCCC(CC)COC(=O)COc1cc(Cl)c(Cl)cc1Cl", "note": "(stereo not given)", "activity change, negative = inhibition": "0.0568%"}
{"smiles": "c1ccc2c(c1)CCC2", "activity change, negative = inhibition": "-0.0008%"}
{"smiles": "CCCCCCCCCCCCCCCCN", "activity change, negative = inhibition": "0% [at 53 µM]"}
{"smiles": "CCOC(=O)[C@H](CCc1ccccc1)N[C@@H](C)C(=O)N(CC(=O)O)C1Cc2ccccc2C1", "activity change, negative = inhibition": "0.723% [at 53 µM]"}
{"smiles": "CC(=O)[C@H]1CC[C@H]2[C@@H]3C[C@H](C)C4=CC(=O)CC[C@]4(C)[C@H]3[C@@H](O)C[C@]12C", "activity change, negative = inhibition": "-1.59% [at 53 µM]"}
{"smiles": "CCCCCCCCCCCCO", "Potency": "inactive"}
{"smiles": "CN(C)CCN(Cc1ccsc1)c1ccccn1", "activity change, negative = inhibition": "-0.504% [at 53 µM]"}
{"smiles": "O=C1OC2(c3ccccc31)c1cc(I)c(O)c(I)c1Oc1c2cc(I)c(O)c1I", "Potency": "inactive"}
{"smiles": "CC(=O)c1ccccc1O", "activity change, negative = inhibition": "-0.548%"}
{"smiles": "CCCC(C)CO", "note": "(stereo not given)", "activity change, negative = inhibition": "-1.66%"}
{"smiles": "Cc1ccccc1S(N)(=O)=O", "activity change, negative = inhibition": "0.382%"}
{"smiles": "CC(C)(C)CC(C)(C)c1ccc(Nc2ccc(C(C)(C)CC(C)(C)C)cc2)cc1", "activity change, negative = inhibition": "0.323% [at 10.5 µM]"}
{"smiles": "OCc1cccc(Oc2ccccc2)c1", "Potency": "inactive"}
{"smiles": "Nc1ccn([C@H]2CC[C@@H](CO)O2)c(=O)n1", "Potency": "inactive"}
{"smiles": "COP(=O)(OC)OC(c1ccc(Cl)cc1)P(=O)(OC)OC", "note": "(stereo not given)", "activity change, negative = inhibition": "-2.21% [at 53 µM]"}
{"smiles": "COc1ccc(C(=O)N2CCN(CC(=O)N3CCOCC3)CC2)cc1", "activity change, negative = inhibition": "0.117% [at 53 µM]"}
{"smiles": "O=C(O)c1ccco1", "activity change, negative = inhibition": "0.146%"}
{"smiles": "CC(C)(C)NC(=O)[C@H]1CC[C@H]2[C@@H]3CC[C@H]4NC(=O)C=C[C@]4(C)[C@H]3CC[C@]12C", "Potency": "inactive"}
{"smiles": "Cn1cnc([N+](=O)[O-])c1Sc1ncnc2nc[nH]c12", "Potency": "inactive"}
